Results filed as inconclusive are left out. Active and inactive are the calls of the source. Rule as the data show it, unless noted: active = inhibition above about 80%; inactive = the rest.

A short description of assay [1]: SU-DIPG-XXV glioma cell viability, MIPE5.0 library, qHTS (AID 1347068; cut-off not given, nearly all actives have IC50 up to about 30 µM;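 as to IC50: cells exposed to compound for 48 hours before viability readout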).
Assay [2] can be described thus: LFS_MB_P medulloblastoma growth inhibition, cell-based, chromothripsis tumors, cisplatin or BGB combos (AID 1671449).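 Also: cells exposed for 96 hours; 0% = vehicle DMSO and 100% = killing by high DMSO.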 Particulars: LFS_MB_P medulloblastoma cells.
A short description of assay [3]: HDN33 neuroblastoma growth inhibition, cell-based, chromothripsis tumors, cisplatin or BGB combos (AID 1671450).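 Also: cells exposed to compound for four days; 0% = vehicle DMSO and 100% = cell killing by high DMSO.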 The note with it: HDN33 neuroblastoma cells, stronger effect = higher value.
Assay [4] can be described thus: ICB984 medulloblastoma cell growth inhibition, synergistic combos for chromothripsis tumors, cisplatin or BGB combos (AID 1671451; call rule not given here;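 also: cells exposed for 96 hours before readout; 0% = vehicle DMSO and 100% = killing by high DMSO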). The note with it: ICB984 medulloblastoma cells, drug combinations, stronger effect = higher value.
Assay [5] can be described thus: LFS_MB_1R medulloblastoma cell growth inhibition, synergistic combos for chromothripsis tumors, cisplatin or BGB combos (AID 1671452).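 Also: cells exposed for 96 hours before readout.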 Particulars: LFS_MB_1R medulloblastoma cells, stronger effect = higher value.
Assay [6] is described as follows: HTB85 osteosarcoma cell growth inhibition, synergistic combos for chromothripsis tumors, BGB or cisplatin IC20 combos (AID 1671453).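 Also: cells exposed for 96 hours before readout; 0% = vehicle DMSO and 100% = high DMSO killing control.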 Particulars: HTB85 osteosarcoma cells, drug combinations, stronger effect = higher value.
A short description of assay [7]: CRL2098 osteosarcoma cell growth inhibition, synergistic combos for chromothripsis tumors, BGB or cisplatin IC20 combos (AID 1671454).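 Also: cells exposed for 96 h before readout; 0% = vehicle DMSO and 100% = killing by high DMSO.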 The note with it: CRL2098 osteosarcoma cells, drug combinations, stronger effect = higher value.
Assay [8] in a line: HD-MB03 medulloblastoma cell growth inhibition, synergistic combos for chromothripsis tumors, BGB or cisplatin IC20 combos (AID 1671455; in the data active = inhibition above about 83%;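 also: 0% = vehicle DMSO and 100% = high DMSO as cytotoxic control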). Particulars: HD-MB03 medulloblastoma cells, stronger effect = higher value.
The nature of assay [9]: UWB1.289 ovarian carcinoma cell growth inhibition, synergistic combos for chromothripsis tumors, BGB or cisplatin combos (AID 1671456).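 Also: cells exposed to compound for four days; 0% = vehicle DMSO and 100% = killing by high DMSO.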 Particulars: UWB1.289 ovarian carcinoma cells, stronger effect = higher value.
The nature of assay [10]: LFS_MB_2R medulloblastoma cell growth inhibition, synergistic combos for chromothripsis tumors, cisplatin combos (AID 1671457).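 Also: cells exposed to compound for four days before readout.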 Particulars: LFS_MB_2R medulloblastoma cells, stronger effect = higher value.
Assay [11] is described as follows: MDA-MB-436 breast carcinoma cell growth inhibition, synergistic combos for chromothripsis tumors, BGB or cisplatin combos (AID 1671458; call rule not given here;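 also: cells exposed for 96 hours; 0% = vehicle DMSO and 100% = killing by high DMSO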). Particulars: MDA-MB-436 breast carcinoma growth inhibition, drug combinations, stronger effect = higher value.
Assay [12] can be described thus: UWB1.289_BRCA1 ovarian cancer growth, cell-based, BGB or cisplatin combinations (AID 1671459). Particulars: UWB1.289 BRCA1 ovarian carcinoma, drug combinations, stronger effect = higher value.
The nature of assay [13]: human astrocyte viability loss, single and combined drugs, cytotoxicity control for chromothriptic childhood tumor combination screen, cell-based, BGB or cisplatin IC20 combos (AID 1671460).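 Also: cells exposed to compounds for 96 hours before viability readout; 0% = vehicle and 100% = killing control.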 The note with it: Human astrocytes, drug combinations, stronger effect = higher value.
Assay [14] can be described thus: growth inhibition of BT084 medulloblastoma cells, cell-based, ICGC_MB145, cisplatin and BGB IC40 combos (AID 1671461).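 Also: cells exposed to drugs for 96 hours; 0% = vehicle DMSO and 100% = high DMSO full killing control.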 The note with it: drug combinations, stronger effect = higher value.
Assay [15] in a line: growth inhibition of RCMB18 medulloblastoma cells, cell-based, cisplatin and BGB IC40 combos (AID 1671462).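 Also: cells exposed to compound for four days.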 Particulars: stronger effect = higher value.
Assay [16] can be described thus: growth inhibition of CRL1545 osteosarcoma cells, cell-based, cisplatin and BGB IC20 combos (AID 1671464).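 Also: cells exposed to compound for 96 hours before readout; 0% = vehicle DMSO and 100% = high DMSO killing control.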 Particulars: stronger effect = higher value.
Assay [17] in a line: sensitizers of A549 cells to miR-34 induction, primary screen, imaging, A549 dox-inducible miR-34, nuclei and caspase counts (AID 1347080;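 active = compounds whose cell count with miR-34 switched on is under 0.7 times the count with it off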). Particulars: A549 miR-34 inducible, Hoechst nuclei count, 48 h.
Assay [18] can be described thus: survival rescue of mitochondrial mutant cells in low glucose, primary screen, MELAS cybrids, Rieske KO mouse fibroblasts, CellTiter-Glo (AID 1508586;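 active = mean z-score across replicates of 1.96 or higher in either the MELAS or the Rieske mutant cell line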;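 also: z relative to plate mean and SD of compound and empty wells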).
Where [19] appears, read: measured here: combination with BGB IC40, at 0.05 µM.
The mark [20] stands for this setting: measured here: with BGB IC20 combination, at 0.5 µM.
The mark [21] stands for this setting: measured here: with cisplatin IC20 combination, at 0.5 µM.
Setting [22] is: measured here: combination with cisplatin, at 0.5 µM.
[23] abbreviates: measured here: combination with cisplatin, at 5 µM.
Setting [24] is: stronger effect = lower value, cell number ratio, induced over uninduced.
Setting [25] is: measured here: relative caspase fold change +Dox/-Dox.
Where [26] appears, read: measured here: total cells with miR-34 induction, stronger effect = lower value.
The mark [27] stands for this setting: measured here: total cells without miR-34 induction.

With `NCCOc1cc(C(=O)Nc2cc(OCCN)c3ccccc3n2)nc(C(=O)Nc2cc(OCCN)c3ccccc3n2)c1`, in [1], the compound was called inactive. The inhibition in assay [2] (at 0.5 µM, stronger effect = higher value) is 2.22% (inactive); in assay [2] (measured here: combination with BGB IC20, at 0.005 µM) it was -38.8%; in assay [2] (measured here: combination with BGB IC40, at 0.005 µM), 62.7%; in assay [2] (setting [19]), -24.9%; in assay [2] (measured here: combination with cisplatin, at 0.5 µM, stronger effect = higher value) it was 12.8%; in assay [2] (measured here: combination with cisplatin, at 5 µM, stronger effect = higher value), -64.9%. Further, the inhibition in assay [3] (BGB combo, at 5 µM) is -54.1%; in assay [3] (at 0.5 µM), -9.7% (inactive); in [3] (cisplatin combo, at 5 µM) it was -17.5%; in assay [3] (setting [20]) it was -37.5%; in assay [3] (setting [21]), 8.64%; in [3] (single agent, at 5 µM) it was -33.3%. Moreover, the inhibition in assay [4] (BGB IC20 combo, at 0.005 µM) is -1.03%; in [4] (BGB IC40 combo, at 0.005 µM) it was -1.14%; in [4] (BGB IC40 combo, at 0.05 µM) it was 41.5%; in assay [4] (at 0.5 µM) it was -7.14% (inactive); in assay [4] (cisplatin combo, at 0.05 µM), 38.8%; in assay [4] (cisplatin combo, at 0.5 µM), 5%. The inhibition in [4] (cisplatin combo, at 5 µM) was -7.59%; in [4] (measured here: 5 uM single agent, at 5 µM) it was -6.04%; in assay [5] (at 0.5 µM), -45.4% (inactive); in assay [5] (setting [19]), -42.8%; in [5] (setting [22]) it was -52.8%; in assay [5] (setting [23]), -9.07%. Moreover, the inhibition is -5.41% (inactive) in assay [6] (at 0.5 µM); 16.9% in [6] (measured here: with BGB IC20, at 0.5 µM); 14.7% in assay [6] (measured here: with BGB IC20, at 5 µM); -18.6% in assay [6] (measured here: with cisplatin IC20, at 0.5 µM); 11.6% in [6] (measured here: with cisplatin IC20, at 5 µM); -2.66% in [6] (single agent, at 5 µM). Also, the inhibition is -35.9% (inactive) in [7] (at 0.5 µM); -36.6% in [7] (measured here: combination with BGB at IC20, at 0.5 µM); -37.8% in assay [7] (measured here: combination with cisplatin at IC20, at 0.5 µM); -13.1% (inactive) in [8] (at 0.5 µM); -12.1% in assay [8] (measured here: combo with BGB at IC20, at 0.5 µM); -20.4% in assay [8] (measured here: combo with cisplatin at IC20, at 0.5 µM). The inhibition in assay [9] (at 0.5 µM) is -1.71% (inactive); in [9] (measured here: inhibition with BGB combination, at 0.05 µM) it was -20.7%; in assay [9] (measured here: inhibition with cisplatin combination, at 0.05 µM), -14.5%; in assay [10] (at 0.5 µM), -18.8% (inactive); in assay [10] (setting [22]), -2.5%; in assay [10] (setting [23]), -13.9%. The inhibition in assay [11] (at 0.5 µM) was 0.88% (inactive); in assay [11] (measured here: BGB combination, at 0.5 µM), 5.33%; in [11] (measured here: BGB combination, at 5 µM), 54.3%; in assay [11] (measured here: cisplatin combination, at 0.5 µM), -17.7%; in [11] (measured here: cisplatin combination, at 5 µM), 63.8%; in assay [12] (BGB combination, concentration series, at 5 µM) it was 15.3%. In addition, the inhibition in assay [12] (at 0.5 µM) was -6.49% (inactive); in assay [12] (cisplatin combination, concentration series, at 5 µM), 19.1%; in assay [13] (at 0.5 µM), 5.8% (inactive); in assay [13] (measured here: combo with BGB IC20, at 0.5 µM) it was 5.26%; in assay [13] (measured here: combo with cisplatin IC20, at 0.5 µM), 9.36%; in assay [14] (at 0.5 µM), -11.2% (inactive). For the same compound, the inhibition in assay [14] (cisplatin combination, at 0.5 µM) was -3.81%; in assay [14] (cisplatin combination, at 5 µM) it was -140%; in [14] (measured here: BGB IC40 combination 0.05 uM, at 0.05 µM), -28.5%; in assay [14] (single agent, at 5 µM), -22.2%; in assay [15] (at 0.5 µM), -16.6% (inactive); in assay [15] (cisplatin combo, at 5 µM) it was -19.4%. The inhibition in [15] (measured here: BGB IC40 combination, at 0.05 µM) was -9.5%; in [15] (setting [22]), -38.3%; in [15] (single agent, at 5 µM), -10.4%; in assay [16] (at 0.5 µM), 11.6% (inactive); in [16] (setting [20]), -1.76%; in assay [16] (setting [21]), 17%. The inhibition was -15.4% in assay [16] (single agent, at 0.05 µM) and 55% in assay [16] (single agent, at 5 µM).

In the case of `Cc1ccc(Nc2cc(N[C@@H]3CCCC[C@@H]3N)nnc2C(N)=O)nc1C`, the result in assay [1] was inactive.

As for `CCCCCC(=O)/C=C/[C@H]1[C@H](O)CC(=O)[C@@H]1CCCCCCC(=O)O`, the fold change is 1.03 (inactive) in assay [17] (setting [24]) and 1.35 in assay [17] (setting [25]). In addition, the cell count was 5840 in assay [17] (setting [26]) and 5690 in [17] (setting [27]).

As for `CCCCCCCC/C=C\CCCCCCCC(=O)C(F)(F)F`, the fold change in [17] (setting [24]) is 0.972 (inactive); in assay [17] (setting [25]), 0.952. Besides, the cell count in assay [17] (setting [26]) is 6200; in [17] (setting [27]), 6380.

As for `COc1ccc(-c2cnc3c(-c4cccc5ncccc45)cnn3c2)cc1`, the compound was classed as inactive in assay [1]. For the same compound, the fold change in [17] (setting [24]) was 0.802 (inactive); in [17] (setting [25]), 0.646. Moreover, the cell count in [17] (setting [26]) is 4530; in [17] (setting [27]), 5640. The z-score in assay [18] (MELAS cybrid survival, CellTiter-Glo 48 h, stronger effect = higher value) was -0.0268 (inactive); in assay [18] (Rieske KO mouse fibroblast survival, CellTiter-Glo 72 h) it was -0.688.

For `O=C(O)C[C@H]1CCc2c1[nH]c1ccc(OCc3ccc(C4CCCC4)c(C(F)(F)F)c3)cc21`, the compound was classed as inactive in [1].

Consider `Cn1c(NC[C@@H](N)Cc2ccccc2)nc(-c2ccncc2)c(-c2ccc3ccccc3c2)c1=O`, for which the compound was called inactive in [1].

Consider `O=C(O)c1ccccc1-c1ccc(/C=c2\sc3nc4cc(Br)cnc4n3c2=O)o1`, for which the call in assay [1] was inactive.

`O=C1S/C(=C\c2ccc(OCc3cccc(B(O)O)c3)cc2)C(=O)N1Cc1ccc(F)cc1`: the IC50 in [1] is 23.5 µM (active).

As for `CCOC(=O)c1ccnc(C(=O)OCC)c1`, the results for the fold change in assay [17] (setting [24]) and in assay [17] (setting [25]) were 0.975 (inactive) and 0.9, respectively. Besides, the cell count came to 5540 in [17] (setting [26]) and 5690 in assay [17] (setting [27]).

These data come from PubChem BioAssay.
